This passage reports activity, negative = inhibition and AC50 results from PubChem BioAssay AID1851 (National Center for Advancing Translational Sciences (NCATS), 2009).

In general, AC50 refers to the midpoint of the concentration-response curve, whichever way the signal moves.

Several values for one entry are separate records, joined by “and”; a condition that tells them apart may be missing. Equal entries are not always repeated. The campaign covered roughly 16,000 compounds. About 4,000 (25%) were called active. Roughly 26% stayed inconclusive and do not appear here. Calls follow the shape of the dose curve; as a rule, active = well fitted curve in the direction sought with a large enough effect; inconclusive = small, poorly fitted or top-dose-only effect, or effect the other way; inactive = no such curve, though single readings can be large or run the other way. The list is a sample of the results. Where a structure was tested more than once in an assay, its records may differ in their call.
% is scaled to controls: 0 for no effect and ±100 for the full control effect.

The target in this assay is Cytochrome P450 2C9 (Homo sapiens) (UniProt P11712). The experiment in a line: Cytochrome panel assay with activity outcomes. Conditions: recombinant CYP, pro-luciferin dealkylation, luminescence, p450-cyp2c9; series mostly up to 57.1 µM. As for the experimental part: The P450 gene superfamily is involved in the metabolism and clearance of xenobiotics. This assay used various human CYP P450 isozymes to measure the dealkylation of various pro-luciferin substrates to luciferin. The luciferin is then measured by luminescence after the addition of a luciferase detection reagent. Pro-luciferin substrate concentration in the assay was equal to its KM for its CYP P450 isozyme. Inhibitors and some substrates limit the production of luciferin, and decrease measured luminescence.
Sequence of Cytochrome P450 2C9 (Homo sapiens) (P11712 whole entry, looked up): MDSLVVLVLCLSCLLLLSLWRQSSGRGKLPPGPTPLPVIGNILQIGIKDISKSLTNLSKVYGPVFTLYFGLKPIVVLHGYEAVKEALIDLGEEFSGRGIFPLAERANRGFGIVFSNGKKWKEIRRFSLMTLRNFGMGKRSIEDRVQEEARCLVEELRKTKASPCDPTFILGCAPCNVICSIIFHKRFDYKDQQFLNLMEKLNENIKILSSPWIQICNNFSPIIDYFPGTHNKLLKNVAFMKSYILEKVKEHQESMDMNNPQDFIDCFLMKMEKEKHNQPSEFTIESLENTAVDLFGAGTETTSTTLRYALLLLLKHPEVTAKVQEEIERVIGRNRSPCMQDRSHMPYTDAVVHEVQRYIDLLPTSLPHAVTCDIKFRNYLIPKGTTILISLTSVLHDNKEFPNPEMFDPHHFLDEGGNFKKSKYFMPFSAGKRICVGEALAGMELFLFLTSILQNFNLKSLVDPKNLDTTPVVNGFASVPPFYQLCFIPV
NCGC Assay Protocol Summary:
1, Reagent, 2 uL, Isozyme and Pro-Luciferin
2, Library compounds, 23 nl, 40 uM to 0.24 nM dilution series
3, Controls, 23 nl, Isozyme specific inhibitor
4, Reagent, 2 uL, NADPH regeneration solution
5, Incubation time, 60 min, Isozyme specific temperature
6, Reagent, 4ul, Detection reagent
7, Incubation time, 20 min, Isozyme specific temperature
8, Detection, 1 sec, ViewLux luminescent read
The luciferase-based P450-GloTM Screening Systems were obtained from Promega (Madison, WI) for CYP 1A2 (V9770), CYP 2C9 (V9790), CYP2 C19 (V9880), CYP 2D6 (V9890), and CYP 3A4 Luciferin-PPXE (V9910) and were adapted for 1,536-well microplates and an automated protocol. The control compounds furafylline for 1A2 (F124), sulfaphenazole for CYP 2C9 (S0758), ketoconazole for CYP 2C19 (K1003), quinidine for 2D6 (Q3625), and ketoconazole for 3A4 (K1003) were purchased from Sigma Aldrich (St. Louis, MO). Recombinant P450 enzymes were obtained from baculovirus constructs expressed in insect cells (BD/Gentest).
Medium-binding white solid Kalypsys plates used. Mixtures kept on ice. 1A2: 10 nM 1A2, 100 uM Luc-ME, 100 mM KPO4; 2C9: 10 nM 2C9, 100 uM Luc-H, 25 mM KPO4; 2C19: 5 nM 2C19, 10 uM Luc-H EGE, 50 mM KPO4; 2D6: 5 nM 2D6, 30 uM Luc-ME EGE, 100 mM KPO4; 3A4: 10 nM, 25 uM Luc-PPXE. All amounts are reflected in their final concentration, working concentration is 2x.
NADPH regeneration solution: 1.3 mM NADP+, 3.3 mM glucose-6-phosphate, 3.3 mM MgCl2, 0.4 U/mL glucose-6-phosphate dehydrogenase for all isozymes, 200 mM KPO4 for 3A4. Mixture prepared at RT but kept on ice during automated run.
RT incubation in auxilliary plate hotel for 1A2, 2D6, and 3A4; 37C for 2C9 and 2C19.
Keywords: P450, CYP1A2, CYP2C19, CYP2C9, CYP2D6, CYP3A4, Luciferase, MLSMR, MLSCN, NIH Roadmap, qHTS, NCGC
In the case of `CN(N=O)C(=O)N[C@H]1C(O)OC(CO)[C@@H](O)[C@H]1O` (stereo partly drawn), the activity, negative = inhibition entry was “inactive”.

Take `CCCc1cc2c(n1Cc1cccc(Cl)c1)C(C)C1CN(C(=O)c3ccccc3)C(C)(C(=O)OC)C21` (stereo not drawn): the AC50 is 5.01 µM (active).

In the case of `CN1CCc2cc3c(cc2[C@@H]1[C@@H]1OC(=O)c2c1ccc1c2OCO1)OCO3`, the activity, negative = inhibition entry was “inactive”.

With `CCOC(=O)c1[nH]c(C)c(C(=O)N2CCC3(CC2)OCCO3)c1C`, the half-maximal activity concentration (AC50) was 20 µM (active).

With `O=C(c1cc2cc3ccc(Cl)cc3nc2o1)N1CCC2(CC1)OCCO2`, the activity, negative = inhibition result was “inactive”.

As for `CCC1=C(C[C@H]2NCCc3ccccc32)C[C@@H]2c3cc(OC)c(OC)cc3CCN2C1`, the activity, negative = inhibition is -10.7% [at 11.4 µM] (inactive).

With `Cc1sc2ccccc2c1CC1=NCCN1`, the activity, negative = inhibition result was “inactive”.

For the molecule `Clc1ccc(C2=CCC[C@H]3CC[C@@H]2N3)cn1`, the activity, negative = inhibition entry was “inactive”.

On to `C[C@H]1CC[C@]2(OC1)O[C@@H]1C[C@@H]3[C@@H]4CC[C@H]5C[C@@H](O)CC[C@]5(C)[C@@H]4CC(=O)[C@@]3(C)[C@H]1[C@@H]2C`, for which the activity, negative = inhibition result is “inactive”.

Consider `CN1[C@@H]2CC[C@H]1CC(NC(=O)c1nn(C)c3ccccc13)C2` (stereo partly drawn), for which the activity, negative = inhibition result was “inactive”.

Consider `O=c1[nH]c2ccccc2n1C1CCN(CCCC(c2ccc(F)cc2)c2ccc(F)cc2)CC1`, for which the activity, negative = inhibition entry was “inactive”.

As for `C/C(=N\OC(=O)NC(C)C)c1sc(-c2ccc(Cl)cc2)nc1C`, the AC50 is 7.08 µM (active).

In the case of `O=[As](O)(O)c1ccc(NCc2ccccc2)cc1`, the activity, negative = inhibition is -7.26% [at 11.4 µM] (inactive).

As to `CN(C(=O)Cc1ccc(Cl)c(Cl)c1)[C@@H](CN1CCCC1)c1cccc(OCC(=O)O)c1`, the activity, negative = inhibition entry was “inactive”.

Take `N[C@@H](Cc1cc(Br)c(O)c(Br)c1)C(=O)O`: the activity, negative = inhibition is -7.73% [at 11.4 µM] (inactive).

On to `COCCCNC(=S)NC1CC2CCCC(C1)N2Cc1cccs1` (stereo not drawn), for which the activity, negative = inhibition result was “inactive”.

`CC(C)CC(=O)C[C@H](O)C(Cl)(Cl)Cl`: the activity, negative = inhibition was -21.3% [at 11.4 µM] (inactive).

`CCn1cc(C(=O)O)c(=O)c2cc3c(cc21)OCO3`: the activity, negative = inhibition entry was “inactive”.

For `Cc1nnc2ccc(-c3cccc(C(F)(F)F)c3)nn12`, the activity, negative = inhibition entry was “inactive”.

Turning to `COc1cc2c(cc1O)C[C@@H]1c3c(cc(O)c(OC)c3-2)CCN1C`, the activity, negative = inhibition was -4.78% [at 11.4 µM] (inactive).

`C[C@@]12CC[C@H]3[C@@H](CC[C@@H]4C[C@H]5S[C@H]5C[C@]43C)[C@H]1CC[C@H]2O`: the AC50 is 0.00501 µM (active).

In the case of `CCN(CC)C(=O)N[C@@H]1C[C@H]2c3cccc4[nH]cc(c34)C[C@@H]2N(C)C1`, the activity, negative = inhibition entry is “inactive”.

As to `C=CCN1CC[C@@]23c4c5ccc(O)c4O[C@H]2/C(=N\N=C2/CC[C@@]4(O)[C@H]6Cc7ccc(O)c8c7[C@@]4(CCN6CC=C)[C@@H]2O8)CC[C@]3(O)[C@@H]1C5`, the activity, negative = inhibition result was “inactive”.

Regarding `c1ccc(CN2CCN(Cc3ccc4c(c3)OCCO4)CC2)cc1`, the activity, negative = inhibition result was “inactive”.

With `CCC1C(=O)OCC1Cc1cncn1C` (stereo not drawn), the AC50 was 15.8 µM (active).

As for `NCCc1ccc(S(=O)(=O)O)cc1[N+](=O)[O-]`, the activity, negative = inhibition is 8.12% [at 11.4 µM] (inactive).

With `CCN1CCN(c2ccc(NC(=O)C(C)C)cc2Cl)CC1`, the activity, negative = inhibition result was “inactive”.

Consider `O=C1Nc2ccc(I)cc2/C1=C/c1cc(Br)c(O)c(Br)c1`, for which the AC50 was 12.6 µM (active).

For `CCOc1ccc(C2C(C#N)=C(N)Oc3c2c(=O)oc2ccccc32)cc1` (stereo not drawn), the AC50 was 0.0224 µM (active).

Turning to `CC[C@H](C(=O)[C@H](C)[C@H](O)[C@H](C)CCc1ccc(C)c(O)c1C(=O)O)[C@H]1O[C@](CC)([C@@H]2CC[C@@](O)(CC)[C@H](C)O2)C[C@H]1C`, the activity, negative = inhibition was -8.1% [at 25.6 µM] (inactive).

As to `C[C@]12N[C@H](Cc3ccccc31)c1ccccc12`, the activity, negative = inhibition entry is “inactive”.

Regarding `COc1ccc(C[C@@H](N)c2ccc(OC)cc2)cc1`, the activity, negative = inhibition is -15.8% [at 11.4 µM] (inactive).

With `Cc1nccc2c1[nH]c1ccccc12`, the activity, negative = inhibition result was “inactive”.

With `NC[C@@H](CC(=O)O)c1ccc(Cl)cc1`, the activity, negative = inhibition result was “inactive”.

On to `Nc1ccccc1O.O.O=C(O)[C@H]1[O][Sb][O][C@H]1C(=O)O`, for which the activity, negative = inhibition is 14.2% [at 11.4 µM] (inactive).

With `C[N+]12CCC(CC1)[C@@H](OC(=O)C(O)(c1ccccc1)c1ccccc1)C2`, the activity, negative = inhibition result was “inactive”.

As to `Cc1ccccc1-c1cncnc1NCCc1cnc[nH]1`, the concentration at half-maximal activity (AC50) was 1 µM (active).

As for `C[C@H](N)c1cccc(Cl)c1Cl`, the activity, negative = inhibition entry is “inactive”.

In the case of `C[Se]C[C@@H](N)C(=O)O`, the activity, negative = inhibition result was “inactive”.

Consider `N[C@H](CCCP(=O)(O)O)C(=O)O`, for which the activity, negative = inhibition entry was “inactive”.

On to `NC(N)=NS(=O)(=O)c1ccc(N)cc1`, for which the activity, negative = inhibition entry is “inactive”.

As to `COCCCn1c(N)c(C(=O)Nc2sc3c(c2C(=O)OC)CCCC3)c2nc3ccccc3nc21`, the AC50 is 2.24 µM (active).

Consider `COc1ccc2[nH]cc(C3=CCNCC3)c2c1`, for which the activity, negative = inhibition result was “inactive”.

As to `CN(C)CCCNc1c2c(nc3ccc(Cl)cc13)CCCC2`, the activity, negative = inhibition was 6.4% [at 11.4 µM] (inactive).

As to `CC(C)CNC(=S)NC1CC2CCCC(C1)N2Cc1ccco1` (stereo not drawn), the AC50 is 2.82 µM (active).

Turning to `CCCN(CCC)[C@@H]1CCc2ccc(O)cc2C1`, the activity, negative = inhibition result is “inactive”.

Consider `CC(=O)O[C@H]1C[C@@H](O[C@@H]2[C@H](C)O[C@H](O[C@@H]3[C@H](C)O[C@H](O[C@@H]4CC[C@@]5(C)[C@@H](CC[C@]6(C)[C@]5(C)C[C@H](O)[C@]5(C)[C@@H](C7=CC(=O)OC7)CC[C@@]56O)C4)C[C@@H]3O)C[C@@H]2O)O[C@@H](C)[C@H]1O[C@H]1O[C@@H](CO)[C@@H](O)[C@@H](O)[C@@H]1O`, for which the activity, negative = inhibition entry was “inactive”.

With `c1ccc2c(c1)OC[C@@H](C1=NCCN1)O2`, the AC50 result is “inactive and 31.6 µM (active)”.
